In paper PMC7862700, “An all-to-all approach to the identification of sequence-specific readers for epigenetic DNA modifications on cytosine”:

Legend:
Test in all cases: DAPPL (digital affinity profiling via proximity ligation, sequencing); 10 mM Tris-HCl pH 7.5, 50 mM NaCl, 1 mM DTT, 4% glycerol, room temperature, 30 min; GST-TFs on glutathione beads, 16-mer random dsDNA library, 0.1% formaldehyde crosslink after washing; high values mean tight binding
Conditions in all cases: protein: recombinant; tags: N-terminal GST; dsDNA, one strand shown
[1] = target: T1, FLI1 (Homo sapiens, UniProt Q01543 1-452)
T1 sequence: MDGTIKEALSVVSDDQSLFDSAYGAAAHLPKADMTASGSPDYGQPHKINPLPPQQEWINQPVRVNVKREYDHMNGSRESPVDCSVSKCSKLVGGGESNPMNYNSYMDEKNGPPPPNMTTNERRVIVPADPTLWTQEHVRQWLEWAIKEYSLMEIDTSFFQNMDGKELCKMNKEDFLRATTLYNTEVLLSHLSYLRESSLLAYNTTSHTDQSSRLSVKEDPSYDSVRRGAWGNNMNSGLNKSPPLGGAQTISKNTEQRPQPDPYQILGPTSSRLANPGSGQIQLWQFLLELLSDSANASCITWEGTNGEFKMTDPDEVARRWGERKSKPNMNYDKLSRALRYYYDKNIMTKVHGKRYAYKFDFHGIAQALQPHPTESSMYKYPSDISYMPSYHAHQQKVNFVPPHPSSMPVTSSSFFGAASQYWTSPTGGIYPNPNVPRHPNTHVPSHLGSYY
Procedure, shortened: (§1)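 GST fusions of human transcription factors were expressed in yeast and captured with glutathione beads. Once given DNA barcodes and pooled alongside a tag-only sample, they were incubated for 30 min at room temperature with 200 nmole of a random double-stranded 16-mer DNA library in Tris/NaCl/DTT/glycerol buffer, then washed, crosslinked (0.1% formaldehyde), proximity-ligated, PCR-amplified and sequenced on an Illumina NextSeq500. The binding signal of each hexamer is its read frequency for a factor divided by its frequency for the tag-only sample.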

[2] = target: ELF1 (Homo sapiens, UniProt P32519 1-619)
Sequence of ELF1 (P32519 whole entry): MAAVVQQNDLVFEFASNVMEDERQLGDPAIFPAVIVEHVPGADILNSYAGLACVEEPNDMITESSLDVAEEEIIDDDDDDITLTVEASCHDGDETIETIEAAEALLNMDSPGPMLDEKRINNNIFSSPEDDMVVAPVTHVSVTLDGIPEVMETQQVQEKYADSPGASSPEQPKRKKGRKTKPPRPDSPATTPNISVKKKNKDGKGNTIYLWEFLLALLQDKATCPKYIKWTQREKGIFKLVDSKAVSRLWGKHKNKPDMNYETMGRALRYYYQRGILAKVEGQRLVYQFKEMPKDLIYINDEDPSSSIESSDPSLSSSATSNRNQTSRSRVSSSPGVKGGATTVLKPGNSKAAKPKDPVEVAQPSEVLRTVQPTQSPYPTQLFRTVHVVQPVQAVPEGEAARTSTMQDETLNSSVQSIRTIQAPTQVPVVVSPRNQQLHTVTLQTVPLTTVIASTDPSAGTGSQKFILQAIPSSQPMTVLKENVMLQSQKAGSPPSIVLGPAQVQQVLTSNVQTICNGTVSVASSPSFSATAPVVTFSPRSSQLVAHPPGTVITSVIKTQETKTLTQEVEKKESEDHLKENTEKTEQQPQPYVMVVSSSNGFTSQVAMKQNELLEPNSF
Procedure, shortened: as §1

[3] = target: SPI1 (Homo sapiens, UniProt P17947 1-270)
Procedure, shortened: as §1

[4] = target: SPIB (Homo sapiens, UniProt Q01892 1-262)
Sequence of SPIB (Q01892 whole entry): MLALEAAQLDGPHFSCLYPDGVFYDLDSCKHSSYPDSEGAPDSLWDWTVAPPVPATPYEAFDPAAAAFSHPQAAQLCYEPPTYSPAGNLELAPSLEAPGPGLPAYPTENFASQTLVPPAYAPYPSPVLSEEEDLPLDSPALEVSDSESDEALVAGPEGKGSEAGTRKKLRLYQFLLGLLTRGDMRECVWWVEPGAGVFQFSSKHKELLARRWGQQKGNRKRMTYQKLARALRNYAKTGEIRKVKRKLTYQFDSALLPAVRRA
Procedure, shortened: as §1

[5] = target: T2, ELK3 (Homo sapiens, UniProt P41970 1-407)
T2 sequence: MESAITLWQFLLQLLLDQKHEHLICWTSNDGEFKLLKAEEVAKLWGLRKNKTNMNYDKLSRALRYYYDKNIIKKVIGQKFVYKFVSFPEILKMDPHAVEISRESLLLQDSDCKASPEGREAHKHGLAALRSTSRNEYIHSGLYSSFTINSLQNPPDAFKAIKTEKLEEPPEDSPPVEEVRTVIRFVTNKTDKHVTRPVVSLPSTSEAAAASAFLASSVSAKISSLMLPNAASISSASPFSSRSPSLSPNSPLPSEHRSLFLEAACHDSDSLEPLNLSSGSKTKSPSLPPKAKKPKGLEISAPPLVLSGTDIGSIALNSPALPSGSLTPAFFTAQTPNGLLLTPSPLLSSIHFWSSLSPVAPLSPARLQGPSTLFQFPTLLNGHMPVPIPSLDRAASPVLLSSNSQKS
Procedure, shortened: as §1

[6] = target: ETV5 (Homo sapiens, UniProt P41161 1-510)
Sequence of ETV5 (P41161 whole entry): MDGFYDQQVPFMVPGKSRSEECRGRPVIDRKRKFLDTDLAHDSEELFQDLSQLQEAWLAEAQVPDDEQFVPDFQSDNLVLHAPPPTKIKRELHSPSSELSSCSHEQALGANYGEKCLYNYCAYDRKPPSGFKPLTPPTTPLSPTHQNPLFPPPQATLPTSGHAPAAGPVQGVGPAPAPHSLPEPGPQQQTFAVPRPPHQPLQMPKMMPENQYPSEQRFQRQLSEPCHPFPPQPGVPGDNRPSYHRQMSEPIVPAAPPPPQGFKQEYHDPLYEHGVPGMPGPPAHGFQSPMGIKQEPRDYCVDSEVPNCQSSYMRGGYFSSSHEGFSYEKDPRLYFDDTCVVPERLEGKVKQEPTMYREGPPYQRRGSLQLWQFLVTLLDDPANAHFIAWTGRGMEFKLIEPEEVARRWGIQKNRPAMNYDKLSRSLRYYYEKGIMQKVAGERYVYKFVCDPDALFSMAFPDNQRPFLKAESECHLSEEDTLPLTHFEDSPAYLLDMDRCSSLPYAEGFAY
Procedure, shortened: as §1

[7] = target: T3, SPIC (Homo sapiens, UniProt Q8N5J4 1-248)
T3 sequence: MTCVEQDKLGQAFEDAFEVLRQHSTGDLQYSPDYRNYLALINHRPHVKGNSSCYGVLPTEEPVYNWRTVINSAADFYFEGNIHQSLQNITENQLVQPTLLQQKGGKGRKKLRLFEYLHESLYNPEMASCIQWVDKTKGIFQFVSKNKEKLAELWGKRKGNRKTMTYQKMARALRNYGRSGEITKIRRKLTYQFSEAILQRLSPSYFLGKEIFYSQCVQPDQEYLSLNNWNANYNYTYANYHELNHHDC
Procedure, shortened: as §1

[8] = target: T4, ERF (Homo sapiens, UniProt P50548 1-548)
T4 sequence: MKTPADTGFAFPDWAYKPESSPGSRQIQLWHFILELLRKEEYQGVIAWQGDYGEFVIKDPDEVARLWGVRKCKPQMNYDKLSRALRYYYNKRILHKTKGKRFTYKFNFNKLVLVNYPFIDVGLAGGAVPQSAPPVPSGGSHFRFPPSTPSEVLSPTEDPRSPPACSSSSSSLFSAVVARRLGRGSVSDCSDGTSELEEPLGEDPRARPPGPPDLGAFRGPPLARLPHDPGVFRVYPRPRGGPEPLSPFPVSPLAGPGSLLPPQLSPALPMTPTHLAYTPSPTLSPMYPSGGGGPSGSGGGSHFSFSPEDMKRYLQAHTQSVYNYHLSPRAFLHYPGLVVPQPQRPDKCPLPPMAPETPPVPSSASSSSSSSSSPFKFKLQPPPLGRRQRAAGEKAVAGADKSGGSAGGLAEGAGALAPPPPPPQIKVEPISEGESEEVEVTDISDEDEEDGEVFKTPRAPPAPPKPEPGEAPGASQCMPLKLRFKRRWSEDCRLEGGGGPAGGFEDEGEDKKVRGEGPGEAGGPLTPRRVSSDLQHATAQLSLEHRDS
Procedure, shortened: as §1

[9] = target: T5, ETV3L (Homo sapiens, UniProt Q6ZN32 1-361)
T5 sequence: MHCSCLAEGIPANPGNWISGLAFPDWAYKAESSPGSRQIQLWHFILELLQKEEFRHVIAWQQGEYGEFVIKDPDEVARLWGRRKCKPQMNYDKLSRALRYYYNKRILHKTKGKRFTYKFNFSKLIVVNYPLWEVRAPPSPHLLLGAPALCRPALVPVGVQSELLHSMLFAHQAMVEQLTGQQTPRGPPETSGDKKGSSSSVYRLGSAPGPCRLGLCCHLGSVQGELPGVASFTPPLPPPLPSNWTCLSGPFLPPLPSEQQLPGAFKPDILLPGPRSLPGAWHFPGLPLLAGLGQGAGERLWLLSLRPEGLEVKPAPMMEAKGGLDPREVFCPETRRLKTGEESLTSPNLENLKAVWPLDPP
Procedure, shortened: as §1

[10] = target: T6, ETS2 (Homo sapiens, UniProt P15036 1-469)
T6 sequence: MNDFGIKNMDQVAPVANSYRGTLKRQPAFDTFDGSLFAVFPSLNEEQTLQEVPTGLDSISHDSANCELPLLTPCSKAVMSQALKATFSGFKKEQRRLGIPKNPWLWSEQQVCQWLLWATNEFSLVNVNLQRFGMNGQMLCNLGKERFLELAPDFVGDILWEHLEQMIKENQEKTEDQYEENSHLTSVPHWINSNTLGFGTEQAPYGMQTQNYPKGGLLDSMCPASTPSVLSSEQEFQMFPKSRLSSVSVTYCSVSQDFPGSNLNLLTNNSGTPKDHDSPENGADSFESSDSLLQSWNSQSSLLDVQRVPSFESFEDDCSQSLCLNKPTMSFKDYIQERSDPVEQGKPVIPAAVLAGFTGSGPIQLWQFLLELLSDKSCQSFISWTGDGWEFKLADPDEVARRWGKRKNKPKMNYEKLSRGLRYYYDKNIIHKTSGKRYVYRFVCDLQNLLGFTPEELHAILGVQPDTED
Procedure, shortened: as §1

[11] = target: ETV6 (Homo sapiens, UniProt P41212 1-452)
Sequence of ETV6 (P41212 whole entry): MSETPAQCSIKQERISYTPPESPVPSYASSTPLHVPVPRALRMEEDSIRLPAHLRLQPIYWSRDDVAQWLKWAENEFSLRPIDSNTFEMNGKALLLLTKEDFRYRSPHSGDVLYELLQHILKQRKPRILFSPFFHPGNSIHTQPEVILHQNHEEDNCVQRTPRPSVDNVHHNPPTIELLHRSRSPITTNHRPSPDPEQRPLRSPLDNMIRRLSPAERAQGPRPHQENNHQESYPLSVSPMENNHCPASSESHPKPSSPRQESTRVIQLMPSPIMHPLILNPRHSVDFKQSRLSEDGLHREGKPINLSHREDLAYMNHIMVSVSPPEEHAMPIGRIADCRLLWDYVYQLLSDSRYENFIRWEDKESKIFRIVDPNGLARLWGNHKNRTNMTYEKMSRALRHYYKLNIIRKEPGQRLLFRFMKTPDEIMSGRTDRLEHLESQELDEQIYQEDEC
Procedure, shortened: as §1

[12] = target: T7, ELK1 (Homo sapiens, UniProt P19419 1-428)
T7 sequence: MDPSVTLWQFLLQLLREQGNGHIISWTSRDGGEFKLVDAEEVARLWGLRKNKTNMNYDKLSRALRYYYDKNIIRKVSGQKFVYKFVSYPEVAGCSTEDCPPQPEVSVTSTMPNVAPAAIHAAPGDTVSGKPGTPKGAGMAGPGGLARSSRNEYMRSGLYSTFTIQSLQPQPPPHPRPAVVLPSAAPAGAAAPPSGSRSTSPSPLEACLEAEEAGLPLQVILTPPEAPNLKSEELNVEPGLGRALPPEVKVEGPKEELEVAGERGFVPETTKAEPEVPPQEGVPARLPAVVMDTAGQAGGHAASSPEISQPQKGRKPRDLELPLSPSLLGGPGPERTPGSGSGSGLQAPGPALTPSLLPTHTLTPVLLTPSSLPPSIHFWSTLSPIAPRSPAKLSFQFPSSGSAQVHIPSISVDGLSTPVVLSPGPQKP
Procedure, shortened: as §1

[13] = target: T8, GABPA (Homo sapiens, UniProt Q06546 1-454)
T8 sequence: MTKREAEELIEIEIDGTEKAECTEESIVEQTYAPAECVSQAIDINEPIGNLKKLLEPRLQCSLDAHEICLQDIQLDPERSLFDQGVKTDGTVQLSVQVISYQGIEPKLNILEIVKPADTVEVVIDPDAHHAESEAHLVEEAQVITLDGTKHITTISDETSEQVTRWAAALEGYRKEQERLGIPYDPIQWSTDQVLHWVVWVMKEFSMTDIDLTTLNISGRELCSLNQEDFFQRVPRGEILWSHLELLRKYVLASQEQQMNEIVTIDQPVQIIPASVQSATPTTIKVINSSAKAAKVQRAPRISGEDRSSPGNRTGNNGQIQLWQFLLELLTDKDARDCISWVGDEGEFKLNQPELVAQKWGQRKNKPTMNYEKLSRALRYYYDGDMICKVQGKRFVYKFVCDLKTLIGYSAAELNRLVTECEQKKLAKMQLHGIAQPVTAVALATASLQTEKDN
Procedure, shortened: as §1

[14] = target: T9, EHF (Homo sapiens, UniProt Q9NZC4 1-300)
T9 sequence: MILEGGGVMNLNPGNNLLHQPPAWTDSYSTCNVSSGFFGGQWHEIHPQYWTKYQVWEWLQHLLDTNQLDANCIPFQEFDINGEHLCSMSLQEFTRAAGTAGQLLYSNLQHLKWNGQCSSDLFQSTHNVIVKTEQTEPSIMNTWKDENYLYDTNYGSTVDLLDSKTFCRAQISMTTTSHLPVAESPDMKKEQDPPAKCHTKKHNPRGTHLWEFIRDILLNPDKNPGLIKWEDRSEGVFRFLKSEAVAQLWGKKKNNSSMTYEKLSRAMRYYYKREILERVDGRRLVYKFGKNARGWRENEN
Procedure, shortened: as §1

[15] = target: T10, FEV (Homo sapiens, UniProt Q99581 1-238)
T10 sequence: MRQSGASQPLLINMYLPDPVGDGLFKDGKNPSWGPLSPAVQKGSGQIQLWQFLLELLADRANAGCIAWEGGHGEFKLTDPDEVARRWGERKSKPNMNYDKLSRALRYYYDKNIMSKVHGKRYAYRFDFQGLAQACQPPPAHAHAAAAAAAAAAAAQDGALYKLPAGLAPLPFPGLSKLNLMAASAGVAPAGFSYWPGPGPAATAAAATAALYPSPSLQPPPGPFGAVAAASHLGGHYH
Procedure, shortened: as §1

[16] = target: ETV1 (Homo sapiens, UniProt P50549 1-477)
Sequence of ETV1 (P50549 whole entry): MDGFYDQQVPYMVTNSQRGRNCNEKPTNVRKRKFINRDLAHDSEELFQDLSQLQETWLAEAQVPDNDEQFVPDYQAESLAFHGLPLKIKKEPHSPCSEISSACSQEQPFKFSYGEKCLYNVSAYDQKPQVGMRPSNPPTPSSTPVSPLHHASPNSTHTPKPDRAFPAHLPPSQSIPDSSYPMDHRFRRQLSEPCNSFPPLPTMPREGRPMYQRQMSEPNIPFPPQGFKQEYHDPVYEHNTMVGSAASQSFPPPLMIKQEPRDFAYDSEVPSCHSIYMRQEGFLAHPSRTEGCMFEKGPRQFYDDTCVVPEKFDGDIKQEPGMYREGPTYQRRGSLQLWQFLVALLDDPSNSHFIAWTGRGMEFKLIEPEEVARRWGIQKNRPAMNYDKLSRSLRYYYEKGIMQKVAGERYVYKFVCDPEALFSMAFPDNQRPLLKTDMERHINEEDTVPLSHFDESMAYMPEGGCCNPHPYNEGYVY
Procedure, shortened: as §1

[17] = target: T11, ELF5 (Homo sapiens, UniProt Q9UKW6-2 1-255)
T11 sequence: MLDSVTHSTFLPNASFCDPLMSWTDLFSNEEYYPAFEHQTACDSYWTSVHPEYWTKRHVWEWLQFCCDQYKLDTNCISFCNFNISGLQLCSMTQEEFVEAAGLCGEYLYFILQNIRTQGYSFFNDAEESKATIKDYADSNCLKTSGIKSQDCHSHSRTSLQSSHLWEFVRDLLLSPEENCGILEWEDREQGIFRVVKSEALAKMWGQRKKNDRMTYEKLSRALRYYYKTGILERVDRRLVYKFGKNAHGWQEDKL
Procedure, shortened: as §1

[18] = target: T12, ETV3 (Homo sapiens, UniProt P41162-2 1-143)
T12 sequence: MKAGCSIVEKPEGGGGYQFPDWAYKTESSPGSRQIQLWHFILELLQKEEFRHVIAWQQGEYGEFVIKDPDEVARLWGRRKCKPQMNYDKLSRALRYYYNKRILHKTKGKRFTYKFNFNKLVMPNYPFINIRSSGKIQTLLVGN
Procedure, shortened: as §1

Row | Sequence | binding signal [1] | binding signal [2] | binding signal [3] | binding signal [4] | binding signal [5] | binding signal [6] | binding signal [7] | binding signal [8] | binding signal [9] | binding signal [10] | binding signal [11] | binding signal [12] | binding signal [13] | binding signal [14] | binding signal [15] | binding signal [16] | binding signal [17] | binding signal [18]
1 | GTTATA | 1.12 fold enrichment (6-mer frequency, TF over GST control) | 1.03 fold enrichment (6-mer frequency, TF over GST control) | 1.01 fold enrichment (6-mer frequency, TF over GST control) | 1.03 fold enrichment (6-mer frequency, TF over GST control) | 1.06 fold enrichment (6-mer frequency, TF over GST control) | 1.04 fold enrichment (6-mer frequency, TF over GST control) | 1.15 fold enrichment (6-mer frequency, TF over GST control) | 1.03 fold enrichment (6-mer frequency, TF over GST control) | 1.06 fold enrichment (6-mer frequency, TF over GST control) | 1.06 fold enrichment (6-mer frequency, TF over GST control) | 1 fold enrichment (6-mer frequency, TF over GST control) | – | – | – | – | – | – | –
2 | ACTGTA | 1 fold enrichment (6-mer frequency, TF over GST control) | 1.08 fold enrichment (6-mer frequency, TF over GST control) | 1.09 fold enrichment (6-mer frequency, TF over GST control) | – | 1.04 fold enrichment (6-mer frequency, TF over GST control) | 1.08 fold enrichment (6-mer frequency, TF over GST control) | 1.24 fold enrichment (6-mer frequency, TF over GST control) | – | 1.01 fold enrichment (6-mer frequency, TF over GST control) | – | 1.03 fold enrichment (6-mer frequency, TF over GST control) | 1.09 fold enrichment (6-mer frequency, TF over GST control) | 1.03 fold enrichment (6-mer frequency, TF over GST control) | 1.11 fold enrichment (6-mer frequency, TF over GST control) | 1 fold enrichment (6-mer frequency, TF over GST control) | 1.02 fold enrichment (6-mer frequency, TF over GST control) | 1.07 fold enrichment (6-mer frequency, TF over GST control) | 1 fold enrichment (6-mer frequency, TF over GST control)
